Assays:
Assay in all cases: DAPPL (digital affinity profiling via proximity ligation, sequencing); 10 mM Tris-HCl pH 7.5, 50 mM NaCl, 1 mM DTT, 4% glycerol, room temperature, 30 min; GST-TFs on glutathione beads, 16-mer random dsDNA library, 0.1% formaldehyde crosslink after washing; high values mean tight binding
Details in all cases: protein: recombinant; tags: N-terminal GST; dsDNA, one strand shown
[1] = molecular target: T1, ELK1 (Homo sapiens, UniProt P19419 1-428)
T1 sequence: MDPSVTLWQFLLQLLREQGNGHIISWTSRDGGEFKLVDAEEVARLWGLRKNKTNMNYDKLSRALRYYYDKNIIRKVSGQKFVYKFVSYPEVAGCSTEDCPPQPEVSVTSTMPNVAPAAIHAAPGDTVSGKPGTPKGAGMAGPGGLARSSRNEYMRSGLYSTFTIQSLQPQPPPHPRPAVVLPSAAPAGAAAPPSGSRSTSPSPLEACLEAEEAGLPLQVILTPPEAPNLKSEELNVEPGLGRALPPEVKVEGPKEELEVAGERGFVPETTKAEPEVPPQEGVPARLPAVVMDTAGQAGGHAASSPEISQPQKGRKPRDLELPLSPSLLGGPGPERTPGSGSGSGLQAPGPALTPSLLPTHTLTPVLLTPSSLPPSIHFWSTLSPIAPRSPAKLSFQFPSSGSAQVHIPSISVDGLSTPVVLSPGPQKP
Method in brief: (§1)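 Pools were built from human transcription factors expressed in yeast as GST fusions, captured on glutathione beads and DNA-barcoded, along with a tag-only sample. Incubation with 200 nmole of a 16-mer random double-stranded DNA library lasted 30 min at room temperature in Tris/NaCl/DTT/glycerol buffer, and was followed by washing, 0.1% formaldehyde crosslinking, proximity ligation, PCR amplification and Illumina NextSeq500 sequencing. Binding signal is the quotient of each hexamer's read frequency for a factor and its frequency for the tag-only sample.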

[2] = molecular target: T2, GABPA (Homo sapiens, UniProt Q06546 1-454)
T2 sequence: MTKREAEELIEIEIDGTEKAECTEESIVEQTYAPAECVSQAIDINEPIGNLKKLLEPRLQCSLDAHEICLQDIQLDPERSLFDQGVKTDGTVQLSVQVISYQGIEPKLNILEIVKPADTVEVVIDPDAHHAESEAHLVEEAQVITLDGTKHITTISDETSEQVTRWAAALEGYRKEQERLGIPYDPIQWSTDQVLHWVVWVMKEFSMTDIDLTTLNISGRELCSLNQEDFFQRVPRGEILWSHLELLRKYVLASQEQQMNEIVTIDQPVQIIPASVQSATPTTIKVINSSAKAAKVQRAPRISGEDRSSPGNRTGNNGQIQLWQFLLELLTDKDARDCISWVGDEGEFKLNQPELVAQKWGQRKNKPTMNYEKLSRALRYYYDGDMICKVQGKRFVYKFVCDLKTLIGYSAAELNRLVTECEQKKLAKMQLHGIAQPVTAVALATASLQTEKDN
Method in brief: as §1

[3] = molecular target: T3, ERG (Homo sapiens, UniProt P11308 1-479)
T3 sequence: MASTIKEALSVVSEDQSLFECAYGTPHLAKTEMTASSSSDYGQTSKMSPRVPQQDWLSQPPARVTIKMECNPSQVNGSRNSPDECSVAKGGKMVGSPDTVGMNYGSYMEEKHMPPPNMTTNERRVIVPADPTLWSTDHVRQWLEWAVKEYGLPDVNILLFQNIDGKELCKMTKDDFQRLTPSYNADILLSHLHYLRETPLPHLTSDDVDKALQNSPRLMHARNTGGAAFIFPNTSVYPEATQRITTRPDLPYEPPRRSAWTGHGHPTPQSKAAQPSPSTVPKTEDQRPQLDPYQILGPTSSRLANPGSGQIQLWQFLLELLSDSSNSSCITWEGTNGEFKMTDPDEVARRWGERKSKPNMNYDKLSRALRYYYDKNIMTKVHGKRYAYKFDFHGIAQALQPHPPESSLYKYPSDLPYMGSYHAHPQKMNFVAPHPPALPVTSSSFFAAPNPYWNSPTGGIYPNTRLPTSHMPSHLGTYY
Method in brief: as §1

[4] = molecular target: ELF1 (Homo sapiens, UniProt P32519 1-619)
Method in brief: as §1

[5] = molecular target: T4, EHF (Homo sapiens, UniProt Q9NZC4 1-300)
T4 sequence: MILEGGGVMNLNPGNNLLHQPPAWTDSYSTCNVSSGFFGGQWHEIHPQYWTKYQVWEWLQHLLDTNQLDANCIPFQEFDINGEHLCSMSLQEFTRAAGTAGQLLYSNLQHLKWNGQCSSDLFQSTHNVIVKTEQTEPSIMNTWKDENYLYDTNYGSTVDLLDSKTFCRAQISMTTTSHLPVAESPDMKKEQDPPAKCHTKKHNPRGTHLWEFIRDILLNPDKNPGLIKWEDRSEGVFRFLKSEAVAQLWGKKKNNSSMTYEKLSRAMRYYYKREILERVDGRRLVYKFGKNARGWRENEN
Method in brief: as §1

[6] = molecular target: SPIB (Homo sapiens, UniProt Q01892 1-262)
Method in brief: as §1

[7] = molecular target: T5, FEV (Homo sapiens, UniProt Q99581 1-238)
T5 sequence: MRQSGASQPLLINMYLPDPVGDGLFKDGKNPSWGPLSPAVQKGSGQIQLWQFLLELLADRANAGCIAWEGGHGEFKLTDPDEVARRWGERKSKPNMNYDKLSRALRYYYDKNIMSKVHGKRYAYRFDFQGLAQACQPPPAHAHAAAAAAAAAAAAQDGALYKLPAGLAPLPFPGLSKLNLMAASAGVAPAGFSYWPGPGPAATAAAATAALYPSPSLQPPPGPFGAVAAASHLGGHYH
Method in brief: as §1

[8] = molecular target: ETV5 (Homo sapiens, UniProt P41161 1-510)
Method in brief: as §1

[9] = molecular target: ELF4 (Homo sapiens, UniProt Q99607 1-663)
Method in brief: as §1

[10] = molecular target: T6, ELK4 (Homo sapiens, UniProt P28324-2 1-405)
T6 sequence: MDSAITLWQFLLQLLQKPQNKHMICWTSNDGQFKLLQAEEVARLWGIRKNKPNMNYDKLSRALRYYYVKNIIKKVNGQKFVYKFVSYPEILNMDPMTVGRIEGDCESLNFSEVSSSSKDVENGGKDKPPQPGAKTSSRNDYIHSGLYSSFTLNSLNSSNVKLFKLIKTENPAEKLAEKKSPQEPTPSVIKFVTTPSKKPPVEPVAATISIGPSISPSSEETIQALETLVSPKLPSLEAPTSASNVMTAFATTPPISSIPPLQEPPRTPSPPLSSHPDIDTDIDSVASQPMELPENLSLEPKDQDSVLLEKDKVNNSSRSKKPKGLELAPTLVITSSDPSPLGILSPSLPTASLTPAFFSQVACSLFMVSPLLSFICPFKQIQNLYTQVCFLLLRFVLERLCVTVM
Method in brief: as §1

Sequence of ETV5 (P41161 whole entry): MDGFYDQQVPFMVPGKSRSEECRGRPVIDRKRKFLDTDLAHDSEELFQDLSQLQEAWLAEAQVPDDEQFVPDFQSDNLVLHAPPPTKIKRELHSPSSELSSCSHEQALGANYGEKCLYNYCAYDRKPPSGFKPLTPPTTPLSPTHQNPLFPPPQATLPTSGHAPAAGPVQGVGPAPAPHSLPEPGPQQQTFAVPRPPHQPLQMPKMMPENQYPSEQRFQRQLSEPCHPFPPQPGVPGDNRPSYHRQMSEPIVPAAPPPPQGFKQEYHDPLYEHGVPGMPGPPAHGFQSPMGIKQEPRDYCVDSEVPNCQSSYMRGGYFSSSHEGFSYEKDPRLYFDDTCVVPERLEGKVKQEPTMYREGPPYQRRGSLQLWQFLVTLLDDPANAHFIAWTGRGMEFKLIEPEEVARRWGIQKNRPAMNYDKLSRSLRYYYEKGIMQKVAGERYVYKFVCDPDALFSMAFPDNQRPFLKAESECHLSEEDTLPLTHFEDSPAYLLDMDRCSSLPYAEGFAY
Sequence of ELF4 (Q99607 whole entry): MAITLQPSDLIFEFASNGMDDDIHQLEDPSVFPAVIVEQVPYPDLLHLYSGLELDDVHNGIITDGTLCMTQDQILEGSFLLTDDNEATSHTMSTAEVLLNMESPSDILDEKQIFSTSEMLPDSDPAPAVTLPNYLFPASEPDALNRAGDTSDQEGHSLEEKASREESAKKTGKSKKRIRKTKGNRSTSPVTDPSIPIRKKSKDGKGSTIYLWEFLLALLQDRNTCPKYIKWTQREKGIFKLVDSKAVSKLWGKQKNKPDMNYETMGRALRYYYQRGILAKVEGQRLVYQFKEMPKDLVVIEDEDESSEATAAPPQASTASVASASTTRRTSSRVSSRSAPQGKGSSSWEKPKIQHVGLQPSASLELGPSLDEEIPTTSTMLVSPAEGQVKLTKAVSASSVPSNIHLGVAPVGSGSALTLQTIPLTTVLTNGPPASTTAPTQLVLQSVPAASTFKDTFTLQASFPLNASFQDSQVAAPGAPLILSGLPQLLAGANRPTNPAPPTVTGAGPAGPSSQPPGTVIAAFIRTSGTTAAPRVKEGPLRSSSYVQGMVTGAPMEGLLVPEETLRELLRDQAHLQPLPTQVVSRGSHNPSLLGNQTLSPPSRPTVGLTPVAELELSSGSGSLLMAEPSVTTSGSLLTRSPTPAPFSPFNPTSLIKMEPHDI
Sequence of SPIB (Q01892 whole entry): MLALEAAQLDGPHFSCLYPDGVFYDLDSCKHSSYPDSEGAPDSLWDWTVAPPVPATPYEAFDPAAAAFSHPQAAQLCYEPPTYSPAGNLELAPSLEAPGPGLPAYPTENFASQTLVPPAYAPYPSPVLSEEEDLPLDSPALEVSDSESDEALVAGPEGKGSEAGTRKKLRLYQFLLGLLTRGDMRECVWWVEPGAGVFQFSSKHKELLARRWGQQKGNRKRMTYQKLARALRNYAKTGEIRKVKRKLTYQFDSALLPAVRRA
Sequence of ELF1 (P32519 whole entry): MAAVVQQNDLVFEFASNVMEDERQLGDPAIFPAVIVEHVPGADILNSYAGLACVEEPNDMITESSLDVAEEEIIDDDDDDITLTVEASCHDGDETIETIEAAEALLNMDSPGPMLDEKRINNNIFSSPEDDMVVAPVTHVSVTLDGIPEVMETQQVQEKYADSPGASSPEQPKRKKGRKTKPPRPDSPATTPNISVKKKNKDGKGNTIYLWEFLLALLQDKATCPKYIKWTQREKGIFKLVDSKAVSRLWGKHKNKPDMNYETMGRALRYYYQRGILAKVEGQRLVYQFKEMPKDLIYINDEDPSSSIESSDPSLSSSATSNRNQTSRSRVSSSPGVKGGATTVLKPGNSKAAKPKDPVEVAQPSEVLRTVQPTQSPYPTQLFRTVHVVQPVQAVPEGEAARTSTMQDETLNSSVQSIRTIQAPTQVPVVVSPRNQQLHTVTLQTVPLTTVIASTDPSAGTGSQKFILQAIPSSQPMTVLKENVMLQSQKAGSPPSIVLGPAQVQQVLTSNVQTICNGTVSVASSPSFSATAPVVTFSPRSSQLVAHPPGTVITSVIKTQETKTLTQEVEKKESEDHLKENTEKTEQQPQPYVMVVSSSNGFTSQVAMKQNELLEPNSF

## ATGCCA
[1]
  binding signal: 1.06 fold enrichment (6-mer frequency, TF over GST control)
[2]
  binding signal: 1.02 fold enrichment (6-mer frequency, TF over GST control)
[3]
  binding signal: 1.04 fold enrichment (6-mer frequency, TF over GST control)
[4]
  binding signal: 1.07 fold enrichment (6-mer frequency, TF over GST control)
[5]
  binding signal: 1.05 fold enrichment (6-mer frequency, TF over GST control)
[6]
  binding signal: 1.03 fold enrichment (6-mer frequency, TF over GST control)
[7]
  binding signal: 1.04 fold enrichment (6-mer frequency, TF over GST control)
[8]
  binding signal: 1.05 fold enrichment (6-mer frequency, TF over GST control)
[9]
  binding signal: 1.09 fold enrichment (6-mer frequency, TF over GST control)
[10]
  binding signal: 1.02 fold enrichment (6-mer frequency, TF over GST control)
